Reference: PubChem BioAssay
Active and inactive are the calls of the source.

What was measured:
[1] = tested on: Plasmodium falciparum Sir2 (PF13_0152, Sir2A); experiment: Plasmodium falciparum Sir2A binding compounds – biochemical, small-molecule microarray, 635 nm fluorescence, primary screen (AID 1098); details: fluorescence 635 nm, higher = more signal;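 also: score merges spot fluorescence intensity with its signal-to-noise ratio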
[2] = probe aDKK1 binding to arrayed compounds – biochemical, biotinylated probe, 635/667 nm fluorescence, primary screen (AID 1099); details: small-molecule microarray, higher = more signal;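 also: score merges 667nm spot fluorescence with signal to noise across triplicate slides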
[3] = probe aCHRDL2 binding to arrayed compounds – biochemical, biotinylated probe, 635/667 nm fluorescence, primary screen (AID 1100); details: small-molecule microarray, higher = more signal
[4] = change in splice reporter luminescence, either direction, cell-based, HEK293, spliceosome inhibition project, primary screen (AID 1101); details: HEK293 splicing luciferase reporter, 24 h, higher = more signal, called active from +8 up or from −8 down;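 also: HEK293 cells carrying a splicing-competent luciferase reporter gene; test concentration not given here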
[5] = molecular target: Fibroblast growth factor 10 (Homo sapiens) (UniProt O15520); experiment: compounds binding fibroblast growth factor 10 – biochemical, small-molecule microarray, 635 nm fluorescence, primary screen (AID 1102); details: FGF10 binding, fluorescence 635 nm, higher = more signal
[6] = tested on: glycogen synthase kinase-3 (GSK3A per assay name; protocol says GSK3B); experiment: compounds binding glycogen synthase kinase-3 – biochemical, small-molecule microarray, 635 nm fluorescence, GSK3A, primary screen (AID 1103); details: fluorescence 635 nm, higher = more signal; also: the record names both GSK3A and GSK3B
[7] = molecular target: Epidermal growth factor receptor (Homo sapiens) (UniProt P00533); experiment: compounds binding epidermal growth factor receptor – biochemical, small-molecule microarray, 635 nm fluorescence, primary screen (AID 1104); details: EGFR binding, higher = more signal;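 also: score merges 667 nm emission intensity with spot signal to noise over triplicate slides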
[8] = molecular target: Follistatin-related protein 3 (Homo sapiens) (UniProt O95633); experiment: compounds binding follistatin-related protein 3 – biochemical, small-molecule microarray, 635 nm fluorescence, primary screen (AID 1105); details: FSTL3 binding, higher = more signal;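 also: score merges emission near 667 nm and signal to noise per printed spot across three slides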
[9] = molecular target: Dickkopf-related protein 1 (Homo sapiens) (UniProt O94907); experiment: small molecules binding DKK1 protein – biochemical, small-molecule microarray, 635 nm fluorescence scan, primary screen (AID 1106); details: higher = more signal;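 also: score merges emission near 667 nm with signal to noise over three replicate slides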
[10] = tested on: Inhibin beta A chain (activin A); experiment: small molecules binding activin A – biochemical, small-molecule microarray, 635 nm fluorescence scan, primary screen (AID 1107); details: INHBA, higher = more signal;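 also: mouse activin A protein probed at 4.33 µg/mL on printed slides; score merges bound-protein fluorescence near 667 nm with spot signal-to-noise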
[11] = tested on: Human papillomavirus type 1a protein E7 (residues 44-93); experiment: small molecules binding HPV E7 44-93 – biochemical, small-molecule microarray, residues 44-93, 635 nm fluorescence, primary screen (AID 1108); details: fluorescence 635 nm, higher = more signal;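 also: E7 fragment applied at 1 µg/mL in TBST for 1 h at 4 C; score combines spot fluorescence with its signal to noise ratio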
[12] = hepatitis C replication reporter changes, two-sided – Huh7 cells, luciferase reporter, HCV replication inhibitor project, primary screen (AID 1109); details: Huh7 HCV replicon luciferase reporter, 48 h; higher = more signal;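 also: huh7 hepatoma cells harbouring a luciferase neomycin HCV replicon reporter; luciferase luminescence as measure of HCV replicon replication; test concentration not given here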
[13] = molecular target: Left-right determination factor 2 (Homo sapiens) (UniProt O00292); experiment: small molecules binding LEFTY2 protein – biochemical, small-molecule microarray, 635 nm fluorescence scan, primary screen (AID 1110); details: higher = more signal
[14] = molecular target: Calmodulin-1 (Homo sapiens) (UniProt P0DP23); experiment: small molecules binding calmodulin-1 with EGTA – biochemical, small-molecule microarray, Cy5-labelled CALM1, profiling panel (AID 1111); details: Cy5-CALM1 binding fluorescence, higher = more signal;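 also: labelled calmodulin applied in Tris saline Tween buffer holding calcium plus EGTA and DTT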
[15] = molecular target: Calmodulin-1 (Homo sapiens) (UniProt P0DP23); experiment: small molecules binding Ca-loaded calmodulin-1 – biochemical, small-molecule microarray, Cy5-labelled CALM1, plus calcium, artefact control for SMM control-protein annotation, profiling panel (AID 1112); details: Cy5-CALM1 binding fluorescence, higher = more signal;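 also: score merges spot fluorescence with signal to noise from triplicate slides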
[16] = probe aWnt5a binding to arrayed compounds – biochemical, biotinylated probe, 635/667 nm fluorescence, primary screen (AID 1113); details: small-molecule microarray, higher = more signal;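 also: score merges 667 nm fluorescence intensity with signal-to-noise per printed feature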
[17] = probe aShh binding to arrayed compounds – biochemical, biotinylated probe, 635/667 nm fluorescence, primary screen (AID 1114); details: small-molecule microarray, higher = more signal;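 also: probe is biotin-labelled aShh protein from a stem cell growth factor screen; measures binding of labelled protein to compounds printed on the slide; score merges feature fluorescence at 667 nm with signal-to-noise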
[18] = probe aNog binding to arrayed compounds – biochemical, biotinylated probe, 635/667 nm fluorescence, primary screen (AID 1115); details: small-molecule microarray, higher = more signal;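 also: probe is biotinylated aNog protein used at 0.15 µg/mL for 1 h at 4 C; z-score combines 667 nm fluorescence of each spot with its signal to noise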
[19] = molecular target: Torsin-1A-interacting protein 1 (Homo sapiens) (UniProt Q5JTV8); experiment: compound microarray binding of lysate hLAP1 – cell lysate, small-molecule microarray, COS7 lysate, 635/667 nm fluorescence, primary screen (AID 1116); details: 635 nm fluorescence, higher = more signal
[20] = molecular target: Alpha-bungarotoxin (Bungarus multicinctus) (UniProt P60615); experiment: compounds binding labelled alpha-BTX control protein – biochemical, small-molecule microarray, Alexa647 label, 635/667 nm fluorescence, artefact control for SMM control protein annotation, profiling panel (AID 1117); details: alpha-BTX-A647 binding fluorescence, higher = more signal
Alpha-bungarotoxin (Bungarus multicinctus), sequence (P60615 whole entry, looked up): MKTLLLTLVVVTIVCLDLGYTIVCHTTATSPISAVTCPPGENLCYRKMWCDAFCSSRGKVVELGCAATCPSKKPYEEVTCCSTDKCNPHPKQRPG

Fibroblast growth factor 10 (Homo sapiens), sequence (O15520 whole entry, looked up): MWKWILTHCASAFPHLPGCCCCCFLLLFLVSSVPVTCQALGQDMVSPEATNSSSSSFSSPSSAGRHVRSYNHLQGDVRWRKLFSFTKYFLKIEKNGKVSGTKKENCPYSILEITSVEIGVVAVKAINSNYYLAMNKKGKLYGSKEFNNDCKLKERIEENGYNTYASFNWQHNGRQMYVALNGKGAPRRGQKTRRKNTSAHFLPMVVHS
Torsin-1A-interacting protein 1 (Homo sapiens), sequence (Q5JTV8 whole entry, looked up): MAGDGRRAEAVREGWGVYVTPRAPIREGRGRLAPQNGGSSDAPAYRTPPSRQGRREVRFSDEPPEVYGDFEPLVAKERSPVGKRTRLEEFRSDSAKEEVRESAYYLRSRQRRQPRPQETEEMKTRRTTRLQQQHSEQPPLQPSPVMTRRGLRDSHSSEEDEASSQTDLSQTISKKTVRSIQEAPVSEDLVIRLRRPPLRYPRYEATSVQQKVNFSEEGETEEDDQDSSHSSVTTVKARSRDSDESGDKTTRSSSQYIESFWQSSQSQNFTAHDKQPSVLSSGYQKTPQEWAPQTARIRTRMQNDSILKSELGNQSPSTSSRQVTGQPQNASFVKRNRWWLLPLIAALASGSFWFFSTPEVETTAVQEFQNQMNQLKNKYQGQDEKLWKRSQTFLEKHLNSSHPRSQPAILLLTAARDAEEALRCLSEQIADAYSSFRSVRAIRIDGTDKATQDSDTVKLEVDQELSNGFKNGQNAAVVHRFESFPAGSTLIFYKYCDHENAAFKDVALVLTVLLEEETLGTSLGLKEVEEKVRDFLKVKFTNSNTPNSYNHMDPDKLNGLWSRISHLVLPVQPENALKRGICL
Epidermal growth factor receptor (Homo sapiens), sequence (P00533 whole entry, looked up): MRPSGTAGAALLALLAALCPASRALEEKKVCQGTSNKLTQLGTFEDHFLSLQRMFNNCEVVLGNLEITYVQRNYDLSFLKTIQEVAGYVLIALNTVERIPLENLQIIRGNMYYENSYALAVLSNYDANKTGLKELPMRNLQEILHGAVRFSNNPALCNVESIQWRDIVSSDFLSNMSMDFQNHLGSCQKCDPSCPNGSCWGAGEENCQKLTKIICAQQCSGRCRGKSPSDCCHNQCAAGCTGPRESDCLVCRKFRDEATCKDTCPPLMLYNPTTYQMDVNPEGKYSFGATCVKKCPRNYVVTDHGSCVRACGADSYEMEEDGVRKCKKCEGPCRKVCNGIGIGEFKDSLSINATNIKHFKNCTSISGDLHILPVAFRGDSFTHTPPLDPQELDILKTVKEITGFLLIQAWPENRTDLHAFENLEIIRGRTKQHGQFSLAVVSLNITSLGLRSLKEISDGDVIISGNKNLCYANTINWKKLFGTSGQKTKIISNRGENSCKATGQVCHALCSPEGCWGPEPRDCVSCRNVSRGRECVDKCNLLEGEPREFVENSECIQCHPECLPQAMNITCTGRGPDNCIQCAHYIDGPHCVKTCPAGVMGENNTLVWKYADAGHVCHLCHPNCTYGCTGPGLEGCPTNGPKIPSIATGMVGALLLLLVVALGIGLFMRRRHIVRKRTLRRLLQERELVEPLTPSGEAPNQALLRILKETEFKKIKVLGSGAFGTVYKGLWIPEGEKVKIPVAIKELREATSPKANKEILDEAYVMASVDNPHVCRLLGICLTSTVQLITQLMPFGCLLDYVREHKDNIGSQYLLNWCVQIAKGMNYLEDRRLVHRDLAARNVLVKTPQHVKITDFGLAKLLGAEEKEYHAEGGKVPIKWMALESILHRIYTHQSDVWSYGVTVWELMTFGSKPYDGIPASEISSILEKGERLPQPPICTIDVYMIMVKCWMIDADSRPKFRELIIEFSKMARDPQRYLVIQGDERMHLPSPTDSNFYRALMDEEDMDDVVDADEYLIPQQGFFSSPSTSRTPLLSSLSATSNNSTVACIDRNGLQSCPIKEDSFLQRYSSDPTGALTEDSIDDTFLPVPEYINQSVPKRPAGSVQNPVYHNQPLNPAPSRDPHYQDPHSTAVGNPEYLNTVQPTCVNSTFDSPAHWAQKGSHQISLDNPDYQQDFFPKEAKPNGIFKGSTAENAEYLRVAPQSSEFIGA
Left-right determination factor 2 (Homo sapiens), sequence (O00292 whole entry, looked up): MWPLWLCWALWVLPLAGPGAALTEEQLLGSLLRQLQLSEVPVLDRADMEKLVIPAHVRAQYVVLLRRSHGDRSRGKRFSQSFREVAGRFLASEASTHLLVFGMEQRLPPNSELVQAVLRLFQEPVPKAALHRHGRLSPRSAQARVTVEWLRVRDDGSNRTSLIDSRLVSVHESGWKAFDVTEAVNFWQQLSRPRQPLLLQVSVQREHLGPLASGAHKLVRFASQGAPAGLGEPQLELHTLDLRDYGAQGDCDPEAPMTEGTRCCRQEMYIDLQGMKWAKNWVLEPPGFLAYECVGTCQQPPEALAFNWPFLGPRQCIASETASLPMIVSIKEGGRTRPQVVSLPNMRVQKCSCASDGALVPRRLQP
Dickkopf-related protein 1 (Homo sapiens), sequence (O94907 whole entry, looked up): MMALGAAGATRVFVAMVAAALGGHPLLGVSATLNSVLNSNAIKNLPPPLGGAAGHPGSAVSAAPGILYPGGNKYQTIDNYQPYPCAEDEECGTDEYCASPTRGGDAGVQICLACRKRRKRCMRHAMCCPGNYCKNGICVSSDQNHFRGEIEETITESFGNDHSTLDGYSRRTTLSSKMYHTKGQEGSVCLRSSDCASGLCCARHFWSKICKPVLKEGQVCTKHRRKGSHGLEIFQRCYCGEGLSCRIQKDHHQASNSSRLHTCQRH
Follistatin-related protein 3 (Homo sapiens), sequence (O95633 whole entry, looked up): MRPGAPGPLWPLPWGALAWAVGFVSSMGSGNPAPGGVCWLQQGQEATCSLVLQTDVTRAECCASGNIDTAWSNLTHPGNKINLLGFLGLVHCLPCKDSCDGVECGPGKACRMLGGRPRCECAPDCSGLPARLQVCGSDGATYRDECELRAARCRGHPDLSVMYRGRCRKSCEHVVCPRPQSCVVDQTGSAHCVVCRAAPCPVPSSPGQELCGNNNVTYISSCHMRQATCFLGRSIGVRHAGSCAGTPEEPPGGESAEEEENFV

Structure (SMILES)	composite z-score [1]	composite z-score [2]	composite z-score [3]	z-score [4]	composite z-score [5]	composite z-score [6]	composite z-score [7]	composite z-score [8]	composite z-score [9]	composite z-score [10]	composite z-score [11]	z-score [12]	composite z-score [13]	composite z-score [14]	composite z-score [15]	composite z-score [16]	composite z-score [17]	composite z-score [18]	composite z-score [19]	composite z-score [20]
COC(=O)[C@@]1(CCC(=O)OC(C)(C)C)COC(c2ccc(OCCCO)cc2)=N1	-1.07	0.623	1.18	-0.493 (inactive)	-1.2	-1.19	-1.82	-2.47	-2.17	-0.0726	-1.42	0.136	-1.57	-0.683	0.674	-0.197	-0.0626	0.424	-0.123	-0.741
O=C(NO)[C@]1(Cc2ccccc2)N=C(c2ccc(OCCCO)cc2)O[C@@H]1c1ccccc1	1.3	0.256	0.694	-4.02 (inactive)	-0.227	-0.371	-0.637	0.262	-0.546	-0.169	-0.281	-1.73	-0.79	-0.271	0.309	-0.377	0.157	0.168	0.395	2.41
COc1c(C)cc(-c2cc3c(c(CCc4ccccc4)n2)[Si](C(C)C)(C(C)C)OC3)cc1C	-0.615	0.335	0.156	-1.28 (inactive)	0.513	0.723	0.927	0.567	0.162	0.474	0.804	0.336	0.474	-0.354	-0.381	-0.152	-0.131	0.162	0.0693	-0.382
C=CCNC(=O)[C@@H]1[C@H]2C(=O)O[C@H](c3ccccc3)[C@H](c3ccccc3)N2[C@H](c2ccc(O)cc2)[C@@]12C(=O)Nc1ccc(C#Cc3ccc(OC)cc3)cc12	0.775	0.74	0.273	-0.934 (inactive)	0.564	1.26	0.312	0.961	0.389	0.311	0.927	-2.67	0.239	1.61	0.941	-0.0236	1.03	-0.274	1.02	2.75
O=C1c2ccccc2C(=O)c2cc([C@H]3Oc4ccccc4S(=O)(=O)N4CCC[C@@H]34)ccc21	-1.12	-0.108	0.461	-0.833 (inactive)	-0.439	-0.896	-0.727	-1.02	0.11	1.09	-1.1	-2	-0.148	-0.94	0.812	-0.16	-0.214	0.0431	-0.749	-0.744
CCCC[C@@H](O)C1=C(C)C[C@H]2C(=O)N(C)C(=O)[C@H]2[C@H]1CO	1.42	-0.372	-0.493	-0.72 (inactive)	0.755	0.349	0.269	0.229	0.3	-0.301	0.276	0.739	0.322	-0.409	-0.471	-0.0944	0.0141	0.185	0.0605	0.548
CC(=O)NCCCC[C@@H]1NC(=O)[C@@H]2C[C@H](C(=O)O)[C@H](c3cccc(OCCO)c3)N2C1=O	1.25	-0.018	-0.37	-0.877 (inactive)	1.13	1.21	0.782	0.787	1.21	-0.456	0.952	0.436	1.46	-0.188	-0.789	-0.0403	-0.0626	-0.37	0.947	1.03
CO[C@H]1O[C@H](CO)[C@@H](OC(=O)Nc2ccccc2)[C@H](OC(=O)Nc2ccc3c(c2)OCO3)[C@H]1OC(=O)Nc1ccc2c(c1)OCO2	1.59	0.666	0.757	-0.618 (inactive)	0.729	0.741	-0.242	0.292	0.0894	0.798	0.538	-1.04	0.452	1.65	-0.617	0.0973	0.0898	1.19	1.51	0.485
CCOC(=O)C[C@H]1[C@H](OC(=O)c2cc3ccccc3oc2=O)[C@@H](NC(=O)c2ccccc2)c2cc(OCCCO)ccc2N1C(=O)Cc1ccc(OC)cc1	0.575	0.33	-0.194	-1.78 (inactive)	0.905	0.714	0.433	0.909	0.511	0.506	0.378	-0.824	0.357	0.163	-0.422	-0.182	-0.138	0.23	0.44	0.693
C#CCOc1ccc(C[C@H]2C(=O)O[C@H](Cc3ccccc3)[C@H](/C=C/C3CC3)N2CC#C)cc1	1.32	-0.162	-0.0338	-1.18 (inactive)	-0.425	-0.526	-0.925	-0.566	-0.175	0.809	-0.462	-2.14	-0.36	-0.491	-0.685	-0.176	-0.153	-0.433	0.204	0.0192
COc1ccc(CCNC(=O)[C@@]2(Sc3ccc(C)cc3)CC(=O)N(Cc3ccccc3)[C@@H]2c2ccc(CO)cc2I)cc1	1.16	-0.0607	0.566	-1.24 (inactive)	-0.553	-0.407	-0.46	0.149	0.0928	0.761	0.152	-2.18	-1.46	-0.615	-0.0032	-0.17	-0.596	0.0805	-0.72	0.672
